# AID504770: growth inhibition of E. coli YBA685, primary screen, V. cholerae RctB inhibitors; E. coli YBA685 rctB-dependent plasmid, OD600 growth, 3 h; stronger effect = lower value; z-score (no concentration beside the values); actives 0.27% (n = 130,000); AID 504770, 2011; in the data active means z-score below about -2, passing the limit was not always enough
# Mtb MenB inh: M. tuberculosis MenB inhibitors, primary screen, biochemical, absorbance. 1,4-dihydroxy-2-naphthoyl-CoA synthase (Mycobacterium tuberculosis (strain ATCC 25618 / …. MenB enzyme assay, absorbance read-out. inhibition, % (concentration not given with the values). actives 0.43% (n = 100,000). AID 540299, 2011; in the data active means inhibition above about 21%, passing the limit was not always enough
# Target sequence (P9WNP5 whole entry, looked up): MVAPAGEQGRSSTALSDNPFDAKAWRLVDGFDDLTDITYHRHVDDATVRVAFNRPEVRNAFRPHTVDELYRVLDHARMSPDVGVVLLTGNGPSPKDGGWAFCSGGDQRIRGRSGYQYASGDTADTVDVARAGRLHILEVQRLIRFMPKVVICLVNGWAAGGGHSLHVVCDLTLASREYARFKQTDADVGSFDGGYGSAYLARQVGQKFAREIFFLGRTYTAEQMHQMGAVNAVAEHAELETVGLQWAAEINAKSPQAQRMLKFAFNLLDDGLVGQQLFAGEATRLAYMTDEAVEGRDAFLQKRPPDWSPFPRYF
# PV pol inh: poliovirus RdRp elongation inhibitors, primary screen, biochemical, fluorescence polarization, total intensity; poliovirus polymerase elongation; stronger effect = lower value; actives 0.66% (n = 150,000); % elongation, % (compound at 16.7 µg/mL); in the data active means % elongation below about 90%
# Mtb MbtI inh: MbtI salicylate synthase inhibitors, primary screen, biochemical, fluorescence intensity. P9WFX0. purified MbtI enzyme, fluorescence intensity read-out. inhibition, % (concentration not given with the values). actives 0.89% (n = 100,000); in the data active means inhibition mostly above about 56%, no sharp cut-off; inactive means mostly below about 77%
# A number is an active result; 0 = inactive; - = no result given. In the library only some 1.4% were active in any assay of this set; here they are far more common.
SMILES,AID504770,Mtb MenB inh,PV pol inh,Mtb MbtI inh
COC(=O)c1cc(=O)[nH]c(=S)[nH]1,0,0,81.0,87.7
c1ccc(-c2nc(N3CCCCC3)c3ccccc3n2)cc1,0,32.8,0,0
COC(=O)c1cn(CC(=O)NC2CCCCCC2)c2ccccc12,0,31,0,0
Cc1ccc(S(=O)(=O)/N=C(\N)Nc2nc3ccccc3o2)cc1,0,0,0,0
O=C(CN1CCN(C(=O)c2ccccc2)CC1)NCC(F)(F)F,0,0,0,0
OC(Cc1cccnc1)(c1ccccc1)c1ccccc1,0,0,89,0
COc1ccc2c(c1)Cc1sc(NC(=O)c3cccc(C)c3)nc1-2,-,-,56,-
Cc1cc(C)c(C#N)c(SCC(=O)OC(C)C)n1,0,0,0,0
CN(C)Cc1nc2ccccc2c(=O)n1CC#N,0,0,0,0
COc1ccccc1C1=NN(C(=S)Nc2ccccc2)C(c2ccco2)C1 (stereo not drawn),0,0,0,73
O=C(CSc1nncc(=O)[nH]1)NCc1ccccc1,0,0,0,0
COCCn1c(C)cc(/C=N/n2c(-c3ccccc3C)n[nH]c2=S)c1C,0,0,82.0,95.7
O=C1CC(Sc2cccs2)C(=O)N1c1ccccc1 (stereo not drawn),0,-,-,-
CCN(CC)S(=O)(=O)c1ccc(=O)n(CC(=O)c2ccc[nH]2)c1,0,0,0,0
CSC(SC)=C(C#N)S(C)(=O)=O,0,0,0,68.5
O=C1Nc2ccccc2-c2ccccc2N1,0,0,0,0
N#CC1=C2SCN(C3CCCCC3)CN2C(=O)CC1c1c(F)cccc1Cl (stereo not drawn),-,-,69.0,-
C1CCC2(CC1)C1=C(CCCC1)Nc1nnnn12,0,32,0,0
O=S(=O)(/N=c1/cc(-c2ccccc2)ss1)c1ccccc1,0,0,0,-
COc1ccc(NC(=O)c2sc3nc(-c4cccs4)ccc3c2N)cc1OC,0,0,0,0
Cc1nc(CSc2nncs2)cs1,0,0,83,80
CC(C)(C)SCC(=O)O,0,0,84,0
S=c1[nH]nc(-c2ccncc2)o1,0,-,-,97
CN1C(=O)NC(=O)/C(=C/c2ccc(F)cc2)C1=O,0,0,0,0
N#CC1(C#N)C(c2ccco2)OC23CCCCC2C1(C#N)C(=N)O3 (stereo not drawn),0,0,0,-
SMILES,AID504770,Mtb MenB inh,PV pol inh,Mtb MbtI inh
O=C(Oc1cccc2cccnc12)c1cccc(F)c1,0,-,-,0
COc1ccc(N2CCN(/C=C3\C(=O)N(c4ccc(C)cc4)C(=O)c4ccccc43)CC2)cc1,0,0,0,0
Oc1ccc(/C=N/n2cnn(Cc3ccccc3Cl)c2=S)c(O)c1,0,0,87,0
c1ccc(CCn2nnnc2C(c2cccnc2)N2CCCCC2)cc1 (stereo not drawn),0,0,0,0
Cc1cc(CNC(C)c2ccncc2)c(C)n1-c1ccnn1C(C)C (stereo not drawn),0,0,0,0
O=C(CCn1c(=O)sc2ccccc21)n1c(=O)sc2ccccc21,0,0,75,-
COc1ccc(C(=O)Nc2ccon2)cc1S(=O)(=O)Nc1ccccc1,0,-,-,-
O=C1CC(c2ccc(S(=O)(=O)NC3CCCCC3)cc2)CN1 (stereo not drawn),0,0,0,0
CCN(CC)CC(=O)N1CCCC1=O,0,43,0,0
N#CC1=C2SCN(C3CCCCC3)CN2C(=O)CC1c1ccc(F)cc1 (stereo not drawn),-,-,84.0,-
CCc1nn(CC(=O)N2CCc3ccccc32)c(=O)c2cccn12,0,0,0,0
CCOc1ccc(-c2csc(Cn3c(CN4CCN(C)CC4)nc4ccccc4c3=O)n2)cc1,0,0,66.0,84.6
CCc1nn(CC(=O)NCc2ccc(C)cc2)c(=O)c2cc3occc3n12,-,-,72,-
CC(c1ccccc1)n1c(=S)[nH]c2ccccc21 (stereo not drawn),0,0,0,89.1
N#CC(C#N)=Cc1cc2c(cc1Br)OCO2,0,0,70.0,0
N#CSc1c(Cl)nc2sccn12,-4.3,-,85,65
O=C(O)CN1C(=O)S/C(=C\c2ccccc2)C1=O,0,0,0,0
CC(=O)Nc1ccc(NC(=O)c2ccc(CS(C)(=O)=O)cc2)cc1,0,0,0,0
CC(C)OCCCNc1ncnc2sc3c(c12)CCCC3,-,-,-2.0,-
O=C(Nc1ccc(OCC(=O)N2CCCC2)cc1)c1ccco1,0,0,0,0

# Screening data: PubChem, ICCB-Longwood Screening Facility, Harvard Medical School
